# Shown are actives, neighbours in structure and some others; about 7.4% of the full set was active somewhere.
# ELG1 genotoxic: inducers of genotoxicity in HEK293T ELG1-luciferase cells; 330,000 compounds, 1.3% hits; HEK293T ELG1-luciferase reporter, luminescence, 16 h; Potency, µM (titrated, usually from 46 µM), for inactives: at the top dose activity change, positive = activation, most hits filed as activators; note: % of control where 0% means no effect; nearly all actives have a fitted effect of over 60% in size
#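 16 hr compound incubation (37 °C, 5% CO2) of HEK293T cells carrying luciferase-tagged ELG1; luciferase then measured by ONE-Glo luminescence after 30 min at RT.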
# SMN2 splice enh: enhancers of SMN2 splice variant expression; Potency, µM (top dose mostly 46.1 µM), for inactives: top-dose activity change, positive = activation, hits mostly activators; HEK293 SMN2-luciferase splicing reporter, luminescence, 30-36 h; 210,000 compounds, 2.8% hits; note: % of control where 0% means no effect; nearly all actives have a fitted effect of over 55% in size
#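 HEK293 cells carry an SMN2 minigene-luciferase reporter in which exon 7 inclusion puts luciferase in frame. Cells were seeded at 2000 cells/well, attached for 10-12 hours, then exposed to compounds for 30-36 hours at 37C before ONE-Glo luminescence.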
# Rab9 promoter act: activates the Rab9 promoter; Huh7 Rab9 promoter-luciferase reporter, luminescence, 24 h; Potency, µM (top dose mostly 9.22 µM), inactives show at the highest dose activation, negative = inhibition, most hits filed as activators; 320,000 compounds, 2.8% hits; AID 485297; note: % of control where 0% means no effect; nearly all actives have a fitted effect of over 60% in size
#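 Cells were plated at 1500 per well in reduced-serum medium with 10% FBS and left 2 h. Compound in DMSO was then added for 24 h at 37 °C. Reporter signal was read by luminescence after 10 min with luciferase detection reagent.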
# NPC1 prom act: activates the NPC1 promoter | Huh7 NPC1 promoter luciferase reporter, 24 h | AID 485313 | 320,000 compounds, 2.4% hits | Potency, µM (doses to about 9.22 µM), for inactives: top-dose activation, hits mostly activators; note: % of control where 0% means no effect; nearly all actives have a fitted effect of over 60% in size
#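 Compounds in DMSO were transferred onto Huh7 NPC1-luciferase reporter cells pre-incubated 2 h; after 24 h at 37 °C, Amplite reagent was dispensed and luminescence recorded 10 min later.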
# FLuc counter: counter-screen for miR-21 project: firefly luciferase inhibitors or activators | purified FLuc, Km substrates, luminescence inhibition | Potency, µM (doses to about 57.5 µM), inactives show at the top dose activity change, negative = inhibition, hits mostly inhibitors | 360,000 compounds, 6.9% hits;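 note: plate controls were vehicle for no effect and reference inhibitor for full effect; nearly all actives have a fitted effect of over 55% in size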
# Target sequence (P08659 whole entry, looked up): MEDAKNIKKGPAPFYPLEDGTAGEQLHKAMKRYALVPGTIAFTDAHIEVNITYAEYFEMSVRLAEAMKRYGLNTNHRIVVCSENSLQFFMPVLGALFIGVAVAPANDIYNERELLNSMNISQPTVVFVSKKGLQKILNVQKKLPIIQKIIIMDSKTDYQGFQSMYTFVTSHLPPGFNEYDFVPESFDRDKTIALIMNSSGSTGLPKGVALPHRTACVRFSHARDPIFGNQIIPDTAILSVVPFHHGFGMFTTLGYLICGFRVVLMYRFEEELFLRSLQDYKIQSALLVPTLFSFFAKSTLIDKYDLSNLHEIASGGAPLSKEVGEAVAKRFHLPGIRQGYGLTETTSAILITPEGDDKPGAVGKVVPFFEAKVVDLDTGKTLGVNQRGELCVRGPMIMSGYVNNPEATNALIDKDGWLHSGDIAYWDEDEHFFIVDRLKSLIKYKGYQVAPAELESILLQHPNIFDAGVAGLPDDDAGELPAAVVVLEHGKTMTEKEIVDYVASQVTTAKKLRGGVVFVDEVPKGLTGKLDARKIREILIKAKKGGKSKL
#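 Biochemical qHTS of compounds, final roughly 60 µM downward over six points, against 10 nM purified firefly luciferase using Km concentrations of substrates (10 uM D-luciferin, 10 uM ATP) in Tris acetate pH 7.5 buffer; luminescence output.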
# KinaseGlo FLuc: counter-screen: inhibitors of Kinase-Glo firefly luciferase. Q27757. Kinase-Glo luciferase, ATP luminescence, 8 min. Potency, µM (highest dose often 38.3 µM), inactives show at the top dose activity change, negative = inhibition, hits mostly inhibitors. 200,000 compounds, 0.28% hits; note: % is set by controls: 0 for no effect and ±100 for the full control effect; nearly all actives have a fitted effect of over 60% in size
#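 Compounds were added to a substrate mix at pH 7.2 (50 mM imidazole, 10 uM ATP, within the enzyme's linear range), followed by Kinase-Glo detection reagent; luminescence was measured after 8 minutes at ambient temperature.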
# Numbers without * were called inactive; ? = inconclusive; / = no result given; [ ] = remark or other dose. Calls come from the whole dose curve; as a rule, active = well fitted curve in the direction sought with a large enough effect; inconclusive = small, poorly fitted or top-dose-only effect, or another doubt; inactive = no such curve, though single readings can be large; an effect the other way counts as inactive or inconclusive. Potency is the fitted concentration of half-maximal effect.
SMILES,ELG1 genotoxic,SMN2 splice enh,Rab9 promoter act,NPC1 prom act,FLuc counter,KinaseGlo FLuc
CCCOc1ccc(C(=O)Nc2ccc(S(=O)(=O)Nc3cc(C)nc(C)n3)cc2)cc1,-4%,/,-1%,1%,15µM*,/
CC1=NN(C(N)=S)C(=O)C1N=Nc1cccc(C(=O)O)c1 (configuration not stated),2%,/,2.5µM*,?,4.8µM*,/
CCN(CC)S(=O)(=O)c1cc(C(=O)Nc2cc(C)[nH]n2)ccc1Cl,?,/,2.5µM*,2.2µM*,8.5µM*,/
CC(OC(=O)c1ccc(NC(=O)CC#N)cc1)C(=O)Nc1nc(-c2ccccc2)cs1 (configuration not stated),23µM*,/,16%,11%,2%,/
O=C(NC1CCCCCC1)c1ccc2c(c1)sc1nc(-c3ccccc3)cn12,/,/,/,/,-2%,/
Cc1ccccc1-c1noc(-c2ccccc2OCC(=O)Nc2cccc([N+](=O)[O-])c2)n1,/,/,/,/,3%,/
O=C(Nc1ccc(S(=O)(=O)N2CCCCCC2)cc1)c1ccco1,?,?,?,21%,?,-2%
O=C(c1ccco1)N1N=C(c2cccs2)CC1c1ccc(F)cc1 (configuration not stated),-1%,-9%,-3%,7%,-3%,-2%
COc1ccccc1-n1cnc2sc(-c3ccccc3)cc2c1=O,5%,-20%,2.8µM*,?,11µM*,1%
COc1ccc(CNC(=O)c2ccc(-c3ccccc3)cc2)cc1OC,2%,-32%,0%,-4%,2%,12%
COC(=O)[C@]1(CC(C)C)N[C@H](c2ccc(-c3ccc(F)cc3)c(OC)c2)[C@@H]2C(=O)N(C)C(=O)[C@@H]21,-5%,/,1%,-1%,6%,/
O=C(Nc1ccc(S(=O)(=O)Nc2cnc3ccccc3n2)cc1)c1cccc(OC(F)F)c1,-13%,/,-4%,1%,?,/
Cc1cc(O)ccc1Nc1nc2ccccc2nc1Nc1ccc(O)cc1C,8%,3%,6%,7%,17µM*,-3%
COc1ccc2c(c1)CC/C(=C\C=C\c1ccccc1)C2=O,9%,?,8%,18%,2.7µM*,1%
Cc1ccccc1NC(=O)c1c(C)oc2ccc(O)c(CN3CCC(C)CC3)c12,/,-3%,/,/,2%,/
CCN1C(=O)[C@H]2[C@@H](c3ccc(C)cc3)N3C(=O)N(c4ccc(OC)cc4)C(=O)[C@@]3(CC)[C@H]2C1=O,14%,/,-1%,0%,-18%,/
Clc1ccc(-c2nnc(SCc3ccon3)o2)c(Cl)c1,1.2µM*,2.8µM*,0.5µM*,0.35µM*,1.2µM*,-4%
Cn1c2ccc(F)cc2c2nnc(SCC(=O)Nc3cccc(O)c3)nc21,12%,/,1%,4%,9.5µM*,/
O=C(CNC(=O)C1CCCCC1)OCC(=O)c1ccc(Br)cc1,4%,/,0%,1%,1.7µM*,/
Cc1ccc(C(=O)NCCn2cc(SCC(=O)Nc3cc(C)on3)c3ccccc32)cc1,?,-66%,?,0%,5.4µM*,-1%
N/C(=N\OC(=O)c1cccc(Cl)c1)c1ccncc1,?,/,23%,17%,19µM*,-7%
O=C(COC(=O)c1ccc(CNS(=O)(=O)c2ccc(F)c(Cl)c2)cc1)NCC1CCCCC1,-3%,-1%,0%,-3%,0%,1%
CC(=O)c1ccc(NC(=O)CSc2ccc(-c3sc(C)nc3C)nn2)cc1,-19%,/,5%,12%,13µM*,/
O=C(Nc1ccc(N2CCN(c3ccc(C(F)(F)F)cn3)CC2)nc1)c1cccs1,?,/,-8%,1%,-4%,/
Cc1ccc(O)c(NC(=O)c2cc(-c3ccccc3O)no2)c1,/,/,/,/,6%,/
SMILES,ELG1 genotoxic,SMN2 splice enh,Rab9 promoter act,NPC1 prom act,FLuc counter,KinaseGlo FLuc
CC1CCN(C(=S)NCCc2ccccc2)CC1,7.3µM*,-2%,2µM*,3.5µM*,11µM*,-2%
S=C(c1ccc(-c2ccc(Cl)cc2)o1)N1CCCCC1,2.6µM*,5µM*,1.4µM*,1.3µM*,1.1µM*,-1%
Cc1ccc(NC(=O)c2ccco2)c(OCc2cc(=O)n3cc(C)sc3n2)c1,/,/,/,/,2%,/
Cc1cc(-c2ccc(N3CCOCC3)cc2)nc2ccccc12,?,/,?,?,1.5µM*,/
Cc1nc(C#N)c(N/N=C/c2c(F)cccc2Cl)o1,5%,?,19%,10%,24µM*,-1%
C=CCSc1nnc(-c2ccc([N+](=O)[O-])cc2)o1,?,?,4µM*,3.5µM*,17µM*,1%
O=C(CSc1ncccc1C(=O)O)c1ccc2ccccc2c1,5%,?,?,?,9.5µM*,-1%
O=C(N/N=C/c1ccc2c(c1)OCO2)c1cc(-c2ccccc2Cl)nc2ccccc12,0%,-13%,-2%,-2%,?,-2%
COc1cccc(CC(=O)Nc2ccc3c(c2)OC2(CCCC2)O3)c1,3%,/,22%,17%,13µM*,/
CCc1sc(C(=O)Nc2nccs2)cc1C,?,/,3.2µM*,3.5µM*,1.3µM*,/
COc1ccc(CNC(=O)c2ccc3c(=O)n(CCCN4CCCC4=O)c(=S)[nH]c3c2)cc1,-3%,-43%,-6%,-1%,?,-2%
O=C1c2ccccc2-c2ccc(N=[N+]([O-])c3ccc4c(c3)C(=O)c3ccccc3-4)cc21,/,-7%[9.22 µM],/,/,/,-6%[7.66 µM]
Nc1c(C(=O)NCc2ccccc2)nnn1Cc1cccc(Br)c1,/,-5%,/,/,-7%,/
CCN(CC)CCCNC(=O)c1ccc2nc(CCc3ccccc3)oc2c1,/,/,/,/,-2%,/
COc1cc(/C=C2\N=C3CCCCCN3C2=O)ccc1O,?,?,16%,2%,17µM*,-8%
CC1=NN(c2nc(-c3ccc(C)cc3)cs2)C(=O)C1N=Nc1cccc(C)c1 (configuration not stated),1%,1%[1.84 µM],?,28%,?,-2%
CCC(=O)N/N=C(\C)CC(=O)Nc1ccc2c(c1)OCCO2,-8%,/,-6%,-5%,-3%,-4%
COc1ccccc1N1CCN(C(=O)c2cc3c(s2)-c2ccccc2OC3)CC1,-1%,-5%,-2%,0%,3%,/
O=c1c2ccccc2nc(-c2ccco2)n1CCc1ccc(O)cc1,-15%,/,6%,-5%,-15%,/
CCCCC(=O)Nc1nnc(S(=O)(=O)N(C)Cc2ccccc2)s1,/,/,/,/,-3%,/
COc1ccc2c(c1)OC/C(=C/c1ccc(OC)c(OC)c1)C2=O,/,-103%,/,/,/,-10%
O=C(/C=C/c1ccc(Cl)cc1)NCc1cccs1,16%,4%,12%,8%,15µM*,-1%

# From PubChem
